Data as given in PubChem BioAssay (Tox21).
Several values for one entry are separate records, joined by “and”; a condition that tells them apart may be missing. Identical values can stand only once. More than one record can exist for a structure, and the calls need not agree. Activity calls are given as the source filed them. Calls come from the whole dose curve. Positions of bridges follow the written chain, without caps; N, C: chain ends. Non-standard residues stand in square brackets, D forms with d. Residues, ends and D or L forms follow the SMILES beside them. hArg = N=C(N)NCCCC[C@H](N)C(=O)O; Mpa = O=C(O)CCS

What follows are compounds tested against Acetylcholinesterase (Homo sapiens) (UniProt P22303) (assay: Acetylcholinesterase (AChE) small molecule antagonists: enzyme-based qHTS assay (AID 1347397; note: nearly all actives have a fitted effect of over 55% in size)). Conditions: Potency: AChE enzyme activity inhibition; outcome: AChE enzyme activity inhibition; series mostly up to 115 µM; activity change, negative = inhibition: at the top concentration.
Outline: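 Enzyme inhibition was scored from DTNB-detected thiocholine formed by recombinant human AChE acting on acetylthiocholine. The 30 min compound preincubation and 10 min substrate reaction were both run at room temperature, with DMSO as vehicle control.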
% is set by controls: 0 for no effect and ±100 for the full control effect; potency is the fitted concentration of half-maximal effect.

Acetylcholinesterase (Homo sapiens), sequence (P22303 whole entry, looked up): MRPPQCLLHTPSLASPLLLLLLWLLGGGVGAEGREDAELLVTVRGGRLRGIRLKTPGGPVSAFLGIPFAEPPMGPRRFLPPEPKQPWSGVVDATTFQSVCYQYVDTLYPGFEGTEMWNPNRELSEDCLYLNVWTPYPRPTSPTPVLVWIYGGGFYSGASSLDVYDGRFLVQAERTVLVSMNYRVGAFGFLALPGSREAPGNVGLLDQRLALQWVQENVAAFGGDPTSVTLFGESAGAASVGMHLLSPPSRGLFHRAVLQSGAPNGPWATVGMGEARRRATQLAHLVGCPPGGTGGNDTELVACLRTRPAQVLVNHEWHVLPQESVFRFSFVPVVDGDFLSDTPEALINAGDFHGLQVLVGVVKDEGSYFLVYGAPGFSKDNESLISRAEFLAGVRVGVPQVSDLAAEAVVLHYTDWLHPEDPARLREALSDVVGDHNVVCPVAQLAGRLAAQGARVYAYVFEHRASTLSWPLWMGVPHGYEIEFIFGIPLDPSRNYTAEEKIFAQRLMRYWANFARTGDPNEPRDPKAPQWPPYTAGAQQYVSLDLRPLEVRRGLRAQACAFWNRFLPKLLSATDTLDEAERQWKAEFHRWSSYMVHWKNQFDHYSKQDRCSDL

| SMILES | Potency | activity change, negative = inhibition | outcome |
| --- | --- | --- | --- |
| CCCCC1(COC(=O)CCC(=O)O)C(=O)N(c2ccccc2)N(c2ccccc2)C1=O | inactive |  |  |
| CC(C)Cn1cnc2c1c(=O)n(C)c(=O)n2C |  | -0.265% [at 53 µM] (inactive) |  |
| CC(C)(C)C(=O)CCc1ccc(Cl)cc1 |  | 1.66% (inactive) |  |
| COc1c(Cl)c(Cl)c(Cl)c(Cl)c1Cl | inactive |  |  |
| CCCC(=O)O[C@]1(C(=O)CO)CC[C@H]2[C@@H]3CCC4=CC(=O)CC[C@]4(C)[C@H]3[C@@H](O)C[C@@]21C |  | -0.703% [at 53 µM] (inactive) |  |
| O=C(O)c1ccc(C(=O)O)cc1 | inactive |  |  |
| CC(=O)OCC(C)C |  | 1.29% (inactive) |  |
| C=CCNc1nc(NCC=C)nc(N2CCN(C(c3ccc(F)cc3)c3ccc(F)cc3)CC2)n1 |  |  | inactive |
| CCCCNC(=S)NCCCC |  | 2.25% (inactive) |  |
| CC(C)(C)CC(=O)OCC(=O)[C@@]1(O)CC[C@H]2[C@@H]3CCC4=CC(=O)C=C[C@]4(C)[C@H]3[C@@H](O)C[C@@]21C |  | 0.415% [at 53 µM] (inactive) |  |
| C=C(C)C(=O)OCCOCCOCCOCCOC(=O)C(=C)C |  | 1.74% (inactive) |  |
| On1nnc2ccccc21 |  | -0.134% (inactive) |  |
| CC(C)OC=O | inactive |  |  |
| CCOC(/C=C(\C)CCC=C(C)C)OCC |  | -1.23% (inactive) |  |
| Clc1ccccn1 | inactive |  |  |
| CC(=O)CC(=O)Nc1ccc(C)cc1C |  | -0.333% (inactive) |  |
| CC(=O)c1ccc(C)cc1 |  | -0.645% (inactive) |  |
| Cc1cc(=O)n(-c2ccccc2)n1C | inactive |  |  |
| O=C(O)c1ccccc1Cl |  | 0% (inactive) |  |
| NC(=O)[C@@H]1CSSCCC(=O)N[C@@H](CCCCN=C(N)N)C(=O)NCC(=O)N[C@@H](CC(=O)O)C(=O)N[C@@H](Cc2c[nH]c3ccccc23)C(=O)N2CCC[C@H]2C(=O)N1 ([Mpa][hArg]GDWPC-NH2; disulfide 1-7) |  | 0.236% [at 53 µM] (inactive) |  |

| SMILES | Potency | activity change, negative = inhibition | outcome |
| --- | --- | --- | --- |
| O=C1OC2(c3ccc(O)cc3Oc3cc(O)ccc32)c2ccc(N=C=S)cc21 |  | 7.49% (inactive) |  |
| CC1(C)O[C@@H]2C[C@H]3[C@@H]4CCC5=CC(=O)C=C[C@]5(C)[C@@]4(F)[C@@H](O)C[C@]3(C)[C@]2(C(=O)CO)O1 | inactive |  |  |
| CCCCCCc1ccc(-c2ccc(C#N)cc2)cc1 |  | -2.31% (inactive) |  |
| OC[C@H]1O[C@H](O[C@H]2O[C@H](CO)[C@@H](O)[C@H](O)[C@H]2O)[C@H](O)[C@@H](O)[C@@H]1O |  | -0.136% (inactive) |  |
| CCOC(=O)C(C#N)=C(c1ccccc1)c1ccccc1 | inactive |  |  |
| S=C([S-])NCCNC(=S)[S-].S=C([S-])NCCNC(=S)[S-].[Mn+2].[Zn+2] |  | -21.1% [at 53 µM] (inactive) |  |
| Cc1nc2ccccc2s1 |  | 0.257% (inactive) |  |
| c1cc(C(c2ccc(OCC3CO3)cc2)c2ccc(OCC3CO3)cc2)ccc1OCC1CO1 (stereo not given) |  | 1.03% (inactive) |  |
| CC1(C)C(=O)N(Br)C(=O)N1Br |  | 2.52% (inactive) |  |
| CCCCCCCCCCCCC(=O)O |  | -1.64% (inactive) |  |
| C=CCOC(=O)CCCCCCCC |  | -1.91% (inactive) |  |
| CCNc1cccc(C)c1 | inactive |  |  |
| Cc1cc(N)n(-c2ccccc2)n1 |  | -1.55% (inactive) |  |
| FC(F)(F)C(Cl)Br (stereo not given) | inactive |  |  |
| CCOC(=O)c1ccc(I)cc1 |  | 1.19% (inactive) |  |
| COc1c(Cl)ccc(Cl)c1C(=O)O | inactive |  |  |
| CCCCCCCC/C=C\CCCCCCCC(=O)OC[C@@H](O)[C@H]1OC[C@H](O)[C@H]1O |  | 1.03% (inactive) |  |
| O=C(/C=C/c1ccc([N+](=O)[O-])cc1)c1ccccc1 |  | -0.0103% (inactive) |  |
| CC(=O)C(=O)CC(C)C |  | 0.543% (inactive) |  |
| CCCCCCCCCCCCCC[N+](C)(C)C | 30.6 µM (active) and 70.9 µM (active) and inactive |  |  |
